# Experimental data taken from PubChem BioAssay (NCI).
# Compounds without any hit were thinned out: in the full panel of roughly 83,000, 20% have a hit.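 Interpretation: 100, growth as untreated; towards 0, rising growth inhibition; 0, no net growth; 0 to -100, cell death. Compounds scoring below 10 were considered active.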 Values without a mark were called inactive. Activity calls are given as the source filed them.
# Legend:
# Experiment in all cases: NCI-60 one-dose screen, 48 h (100 = growth as untreated, 0 = no growth, -100 = all killed)
# Conditions in all cases: 10 µM unless noted
# [1] = system: NCI-H23 lung
# [2] = system: NCI-H226 lung
# [3] = system: NCI-H322M lung
# [4] = system: HOP-62 NSCLC
# [5] = system: HOP-92 NSCLC
# [6] = system: NCI-H522 lung
# [7] = system: A549/ATCC NSCLC
# [8] = system: 786-0 renal
# [9] = system: COLO 205 colon
# [10] = system: DU-145 prostate
# [11] = system: K-562 leukemia
# [12] = system: MALME-3M melanoma
# [13] = system: MDA-MB-231 breast
# [14] = system: RXF 393 renal
# [15] = system: SF-268 CNS
# [16] = system: SF-295 CNS
# [17] = system: SF-539 CNS
# [18] = system: UACC-257 melanoma
# [19] = system: M14 melanoma
# [20] = system: NCI-H460 lung
SMILES,growth [1],growth [2],growth [3],growth [4],growth [5],growth [6],growth [7],growth [8],growth [9],growth [10],growth [11],growth [12],growth [13],growth [14],growth [15],growth [16],growth [17],growth [18],growth [19],growth [20]
O=C(CSc1nnc(-c2ccc(-c3nc4ccccc4[nH]3)cc2)o1)Nc1ccc(Br)cc1,1.35% (active),74.4%,36.8%,3.07% (active),9.82% (active),12.8%,0.989% (active),-40.9% (active),51.7%,13.8%,11%,31.9%,-29.1% (active),-62% (active),48.7%,53.8%,-89.8% (active),61.9%,-0.614% (active),
CCc1ccc(SC2c3cc(OC)ccc3Oc3nc(N)c(C#N)c(N)c32)cc1 (stereo unspecified),-5.83% (active),-6.69% (active),,1.33% (active),-38.5% (active),-8.76% (active),-41.2% (active),-54.6% (active),-68.9% (active),3.29% (active),0.578% (active),-55.2% (active),-41.4% (active),-61.8% (active),-4.75% (active),-58.8% (active),-62.1% (active),-9.43% (active),-14.1% (active),3.96% (active)
Cc1cccc(NCC(=O)N2CCN(c3ncnc4c3cnn4-c3ccccc3)CC2)c1,58.4%,54.5%,69.3%,67.4%,,-6.93% (active),65.3%,80.8%,97.4%,75.4%,43.8%,72.8%,65%,76.3%,73.3%,46.6%,59.9%,66.9%,62.2%,
O=C(c1cc2cc(OCCCN3CCC3)ccc2[nH]1)N1C[C@@H](CCl)c2c1cc(OCc1ccccc1)c1ccccc21,-73.4% (active),-4.57% (active),,-44% (active),-18.7% (active),-70.1% (active),-18.5% (active),-86.1% (active),-84.5% (active),-29.5% (active),0.535% (active),-73.9% (active),-41.4% (active),-80.8% (active),0.226% (active),-4.45% (active),-79.8% (active),-23.1% (active),-79.3% (active),-60.1% (active)
O=C(CSc1nc2sc3c(c2c(=O)n1-c1ccc(Cl)cc1)CCCC3)NNC(=O)c1ccc(F)cc1,73.7%,62.7%,73.8%,23.7%,69.2%,77.3%,94.2%,96.8%,125%,109%,72.3%,80.5%,28.8%,89.7%,95.9%,90.4%,-28.4% (active),106%,80.6%,
CCOC(=O)/C(F)=C/C1CC1C1CCN(C(=O)OC(C)(C)C)CC1 (stereo unspecified),93.8%,95.2%,102%,118%,119%,104%,78.4%,105%,72.4%,73.2%,76.1%,94%,99.3%,105%,98.6%,99.3%,103%,111%,106%,
COc1nc(N)ncc1-c1ccc2ncnc(N3CCc4cc(F)c(Cl)cc43)c2c1,34.2%,-40.3% (active),3.86% (active),-54.4% (active),-23.8% (active),41.1%,3.34% (active),-74.9% (active),-55.5% (active),30.6%,31.6%,64.3%,-22.7% (active),-46.2% (active),54.2%,17.9%,1.76% (active),78.8%,62.4%,
CN1C(=O)/C(=C\C(=O)c2cc3ccccc3oc2=O)c2ccccc21,46.3%,75.4%,98.7%,54.4%,64.3%,-68.8% (active),78.3%,80.7%,52.2%,71.1%,25.6%,43.2%,58.7%,30.5%,77.4%,97.3%,54%,91.9%,58.7%,
